Source: PubChem BioAssay
CYP2C19 inhib: inhibitors of human CYP2C19. AID 778. CYP2C19 Supersomes, luciferin-H EGE luminescence, 30 min. P33261. inhibition, % at 5 µM. 96,000 tested, 21% active;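 active means CYP2C19 inhibition above a set limit at 5 µM in the primary screen, cut at about 50% in these data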;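 further: plate controls were negative control wells for no effect and 2.5 mM tranylcypromine positive control for full effect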
CYP2C9 act: increases human cytochrome P450 2C9 activity; P11712; recombinant CYP2C9, luciferin-H conversion, luminescence; active compounds read high; factor 1 = untreated enzyme, 0 = blocked; 96,000 tested, 1.4% active; activation factor at 5 µM;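 active means activation factor of 2 or more for CYP2C9 at a 5 µM dose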;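 further: 0 = sulfaphenazole-blocked wells and 1 = vehicle-only wells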
Target sequence (P11712 whole entry, looked up): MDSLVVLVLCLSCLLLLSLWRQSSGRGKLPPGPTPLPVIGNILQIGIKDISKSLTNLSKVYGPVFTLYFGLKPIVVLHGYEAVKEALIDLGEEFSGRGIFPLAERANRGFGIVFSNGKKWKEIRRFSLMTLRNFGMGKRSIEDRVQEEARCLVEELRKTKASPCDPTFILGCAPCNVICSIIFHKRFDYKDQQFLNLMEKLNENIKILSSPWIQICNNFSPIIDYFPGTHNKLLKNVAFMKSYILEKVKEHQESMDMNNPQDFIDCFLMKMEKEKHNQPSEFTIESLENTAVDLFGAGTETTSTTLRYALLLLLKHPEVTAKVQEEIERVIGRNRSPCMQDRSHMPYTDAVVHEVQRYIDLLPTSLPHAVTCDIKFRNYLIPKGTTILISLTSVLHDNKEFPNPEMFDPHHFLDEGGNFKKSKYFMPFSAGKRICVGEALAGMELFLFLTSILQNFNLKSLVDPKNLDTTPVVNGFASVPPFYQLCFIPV
CYP2C9 inh: blocks human cytochrome P450 2C9. P11712. CYP2C9 Supersomes, luciferin-H conversion, luminescence. inhibition, % at 5 µM. 96,000 tested, 20% active. AID 777;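 active means blocking of liver enzyme CYP2C9 beyond about 50% at 5 µM, limit read from the data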
PLK1 kinase inh: blocks human PLK1 kinase activity; AID 619; recombinant PLK1 kinase, TR-FRET peptide phosphorylation; inhibition, % at 10 µM; 97,000 tested, 0.53% active;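 active means inhibition of 50% or more in the single-concentration screen; inactive means inhibition below 50%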;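 further: 0% = DMSO max control and 100% = H-89 dihydrochloride min control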
CYP2C19 activ: increases human CYP2C19 enzyme activity. activation factor at 5 µM. P33261. 96,000 tested, under 10 active. AID 1025. recombinant CYP2C19, luciferin-H EGE luminescence; active compounds read high; 0 = fully inhibited enzyme, 1 = untreated enzyme;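 active means activation factor of at least 2 at 5 µM in the primary screen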;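 further: 0 = wells with 2.5 mM tranylcypromine and 1 = vehicle-only wells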
Plk1 PBD FP: Plk1 (human) PBD binding inhibition | Plk1 PBD phosphopeptide binding, fluorescence polarization | P53350 | AID 693 | 97,000 tested, 0.13% active | inhibition, %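 (tested at about 20 µM)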; in the data active means inhibition above about 34%, passing the limit was not always enough
Active calls of the source: *; / = not tested or not shown. A selection: hits, their analogues and other compounds. The true share with any hit is near 28%.

SMILES | CYP2C19 inhib | CYP2C9 act | CYP2C9 inh | PLK1 kinase inh | CYP2C19 activ | Plk1 PBD FP
CN1CCN(S(=O)(=O)c2ccc3ccccc3c2)CC1 | 8 | 2.5* | -146 | -7 | 0.9 | -17
CCN(CCO)Cc1csc2ccc(Br)cc12 | 38 | 1.3 | -28 | -5 | 0.6 | -22
CCCCCCC(=O)N1CCC(c2nc3c(nnn3Cc3ccccc3Cl)c(=O)[nH]2)CC1 | 15 | 0.1 | 93* | -3 | 0.8 | 9
O=C(O)c1ccccc1NS(=O)(=O)c1cccc(C(F)(F)F)c1 | 60* | 0.5 | 51* | -11 | 0.4 | -5
CCOC(=O)N1CCN(S(=O)(=O)c2ccc(C)c(C)c2C)CC1 | 99* | 1.1 | -6 | 0 | 0 | -13
CCOC(=O)C1=C(C)OC(N)=C(C#N)C1c1cc2ccccc2nc1N1CCCCC1 (centres undefined) | / | / | / | -10 | / | 3
Cc1c(NC(=O)c2ccc3ncccc3c2)c(=O)n(-c2ccccc2)n1C | 2 | 0.9 | 10 | -6 | 1 | 0
O=C(OCn1ncc(Br)c(Br)c1=O)c1c(F)cccc1F | 83* | 0.6 | 38 | -12 | 0.2 | 29
CCN1CCN(C(=S)Nc2ccc(Cl)cc2)CC1 | 19 | 1 | 5 | -8 | 0.8 | 0
Cn1c(CSc2nnc(SCc3ccccc3)s2)nc2ccccc21 | 60* | 0.8 | 19 | 4 | 0.4 | -49
O=C(CCCC(=O)N(CC(=O)NC1CCCCC1)CC1CCCO1)Nc1ccccn1 (centres undefined) | 8 | 0.9 | 15 | -2 | 0.9 | 19
O=C(Cn1nc(-c2ccccc2)nc1-c1ccccc1)N1CCOCC1 | 8 | 1 | 5 | -4 | 0.9 | 13
CCOC(=O)c1[nH]c2ccc(OCC)cc2c1NC(=O)CN1CCN(c2ccccn2)CC1 | 12 | 0.9 | 5 | -6 | 0.9 | -17
Cc1cc(C(F)F)n2ncc(C(=O)N3CCC(C(N)=O)CC3)c2n1 | -12 | 1.2 | -18 | 1 | 1.1 | 10
Cc1ccc(NC(=O)c2sccc2SCc2cccc(C(F)(F)F)c2)cc1 | 69* | 0.3 | 74* | -10 | 0.3 | 17
COc1ccc(C(=O)N2CCN(c3cccc(Cl)c3)CC2)cc1 | / | / | / | -13 | / | 7
COc1ccccc1-c1nnc(SCC(=O)OC(C)C)o1 | 59* | 1.3 | -34 | -9 | 0.4 | -8
COc1ccc(OC)c(NC(=O)C2CCCC2)c1 | 29 | 1.1 | -7 | -10 | 0.7 | -13
COc1ccc(OC)c(N(CC(N)=O)S(=O)(=O)c2ccc(OC)c(OC)c2)c1 | 78* | 0.6 | 45 | -9 | 0.2 | -4
O=C(CSc1ncnc2nc[nH]c12)NCCc1ccccc1 | 6 | 1 | -3 | -5 | 0.9 | -10
COc1ccc(-c2cc(=O)oc3cc(OCc4nn[nH]n4)ccc23)cc1 | 31 | 0.2 | 76* | -8 | 0.7 | 35
Cc1ccc(-c2nnc(SCC(=O)Nc3ccc4c(c3)oc3ccccc34)n2C)c(Cl)c1 | 24 | 0.4 | 59* | -10 | 0.8 | 6
O=S(=O)(c1ccc(-c2nnc(SCc3ccccc3)o2)cc1)N1CCCC1 | 13 | 0.7 | 33 | -13 | 0.9 | 13
CCOC(=O)Cc1csc(NC(=O)c2ccc(Br)s2)n1 | 78* | 0 | 100* | 10 | 0.2 | -2
Cc1cc(Cl)ccc1NC(=S)Nc1cccnc1 | 54* | 0.8 | 16 | -8 | 0.5 | 7
SMILES | CYP2C19 inhib | CYP2C9 act | CYP2C9 inh | PLK1 kinase inh | CYP2C19 activ | Plk1 PBD FP
Cc1cc2cc(C)c3nnc(SCC(=O)N4CCc5ccccc54)n3c2cc1C | -6 | 1 | -3 | -7 | 1.1 | 6
Cc1ccc(-c2csc(N(CCc3ccccc3)C(=O)COc3ccccc3)n2)cc1 | 62* | 0 | 98* | -2 | 0.4 | 11
CCOC(=O)Nc1ccccc1C(=O)N1CCOCC1 | 2 | 1 | -5 | -2 | 1 | -4
O=C(CCCNS(=O)(=O)c1cccs1)N1CCc2ccccc2C1 | 55* | 1.6 | -62 | / | 0.4 | /
O=C(Nc1ccc2c(c1)OCO2)Oc1ccccc1 | 62* | 1 | 2 | 0 | 0.4 | -25
COc1ccc(/C=N/n2c(SC)nnc(C(C)(C)C)c2=O)cc1OC | 71* | 0.4 | 57* | -7 | 0.3 | -7
COc1ccc(S(=O)(=O)N2CCN(Cc3cccc(Cl)c3)CC2)cc1 | 94* | 0.4 | 61* | -5 | 0.1 | 0
Cn1nc(CC(=O)Nc2cccnc2N2CCOCC2)c2ccccc2c1=O | -8 | 1.1 | -9 | / | 1.1 | /
Cc1ccc(S(=O)(=O)NC(C)C(c2cccs2)N2CCN(c3ccccc3)CC2)cc1 (centres undefined) | 24 | 0.6 | 37 | -3 | 0.8 | -11
O=C(OCn1nnc2ccccc2c1=O)c1ccco1 | 16 | 0.9 | 10 | 1 | 0.8 | 13
CCCCS(=O)(=O)N1CN(S(=O)(=O)CCCC)C2NC(=O)NC21 (centres undefined) | 0 | 1 | -2 | -14 | 1 | -9
COc1ccc(/C=N/NC(=O)CSCC(=O)Nc2ccccc2)cc1OC | -13 | 0.9 | 6 | -6 | 1.1 | -8
COc1ccccc1N1CCN(C(=O)c2oc3cc(C)c(C)cc3c2C)CC1 | 44 | 0.3 | 74* | -12 | 0.6 | 17
CC(=O)c1cccc(NC(=O)N2CCC(c3nnc(SCC(N)=O)n3C)CC2)c1 | 5 | 1 | -4 | -9 | 1 | 14
CC(=O)Nc1ccc2c(c1)C(=O)N(c1ccc(C)cc1)C2=O | 18 | 0.6 | 38 | -7 | 0.8 | -4
Cc1ccc(OCC(O)CNS(=O)(=O)c2ccccc2C(=O)N2CCCCC2)cc1 (centres undefined) | 17 | 0.5 | 47 | -13 | 0.8 | 5
c1ccc(-n2c(-c3ccncc3)nnc2-c2ccco2)cc1 | 80* | 0.5 | 50 | -17 | 0.2 | 24
COCCNC(=O)c1onc(CSc2ccc(Cl)cc2)c1C(=O)O | 43 | 0.8 | 23 | -11 | 0.6 | 7
S=C1NNC2(NN1)C1CC3CC(C1)CC2C3 | / | / | / | 56* | / | -7
O=C(COc1ccccc1)N(CCc1ccccc1)c1nc(-c2ccc(F)cc2)cs1 | 3 | 0.2 | 81* | -7 | 1 | 8
Cn1c(=O)cc(SCC(=O)NCC2CCCO2)c2ccccc21 (centres undefined) | -19 | 2.1* | -115 | 2 | 1.2 | -11
CC1CN(S(=O)(=O)c2cccc(-c3cn4ccccc4n3)c2)CC(C)O1 (centres undefined) | 13 | 0.9 | 8 | 1 | 0.9 | -23
CN(C)S(=O)(=O)c1ccc(C(=O)Oc2ccccc2)cc1 | 22 | 1 | -4 | -4 | 0.8 | -20
O=S(=O)(c1ccc2nc(COc3ccc(Cl)cc3Cl)[nH]c2c1)N1CCOCC1 | 51* | 0.4 | 58* | -5 | 0.5 | 3
Cc1cc(=O)[nH]c(-c2ccccc2)n1 | 2 | 0.9 | 5 | -11 | 1 | -1
COc1ccc(OC)c(S(=O)(=O)n2nnc3ccccc32)c1 | 59* | 1.8 | -77 | / | 0.4 | /
